Screens from PubChem BioAssay.
mHTT CaM bind: disrupts binding of mutant huntingtin to calmodulin | 190,000 compounds, 3.6% hits | inhibition, % at 15 µM | AlphaScreen His-mHTT/GST-CaM binding, luminescence | AID 1671202 | P42858;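 further: 0% = both proteins with DMSO and 100% = one protein alone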
Pf apPOL block: Pf-apPOL DNA polymerase inhibition | 210,000 compounds, 0.25% hits | Recombinant Pf-apPOL, molecular beacon fluorescence, 1.5 h | inhibition, % at 10 µM
Numbers without * were called inactive; · = no result given; + = active, no number. The sample as a whole holds a higher share of hits than the screen did. No stated cut-off is given here; in the data, active means inhibition above about 50%; inactive means the rest.

SMILES	mHTT CaM bind	Pf apPOL block
Cc1cc(N2CCN(c3ncccn3)CC2)nc2ccc(NC(=O)c3ccco3)cc12	25.0	-3.5
CCC(C)CNC(=S)Nc1ccc(N2CCN(c3ccc(C(F)(F)F)cn3)CC2)nc1 (stereo unspecified)	·	-7.5
Cc1[nH]c2ccccc2c1/C=N\Nc1nc2ccccc2[nH]1	+	·
Cc1ccccc1/C=C1/N=C(c2ccccc2)OC1=O	7.0	11.4
Cc1cccc(NC(=O)C2(C)Oc3cccnc3N(C(C)C)C2=O)c1 (stereo unspecified)	-10.5	-5.8
COc1ccc(-c2ccc(/C=C/c3cc(C(F)(F)F)[nH]c(=O)n3)o2)c([N+](=O)[O-])c1	24.0	-2.6
N#Cc1cnc2ccccc2c1N1CCC(C(=O)Nc2ccc(F)cc2)CC1	-5.4	0.0
CCN(CCCNC(=O)c1c(C)cc(=O)oc1C)c1cccc(C)c1	64.0*	-8.9
Cc1cccc(NC(=O)Cn2ccc3c(=O)[nH]ccc32)c1C	12.9	53.5*
CN(C)C(=O)NC(c1ccccc1)c1cc([N+](=O)[O-])c2cccnc2c1O (stereo unspecified)	100.0*	-10.1
CC(=O)N1CCc2sc(C(=O)NCc3cccc(Br)c3)cc2C1	56.4*	0.1
COc1ccccc1C(=O)N1CC(C)C(c2nc(-c3cccnc3)no2)C1 (stereo unspecified)	5.7	0.3
N#CC1(N2CCOCC2)CCCCC1	-10.3	-0.4
Cc1ccc(C(=O)N2CCC(n3nc(-c4ccsc4)ccc3=O)CC2)s1	100.2*	-3.9
O=C1C[C@@H]2CCN3C(=O)CCC[C@@H]([C@H]23)[C@@H]1Cc1ccccc1	1.9	-4.9
CCOc1ccc(S(=O)(=O)N=C2C=CC(=O)C(Br)=C2)cc1	73.0*	-4.6
COCCNC(=O)Cc1ccc(NC(=O)Nc2ccccc2F)cc1	-7.3	-8.8
O=C(NCC1CCCO1)c1ccc(Cn2nnc3ccccc3c2=O)cc1 (stereo unspecified)	9.0	-8.2
CC(/C=C1\SC(=S)N(CC(=O)O)C1=O)=C\c1ccccc1	·	-1.9
Cc1ccc(CCNC(=O)c2ccc(N3C(=O)NC4CC3(C)Oc3ccccc34)cc2)cc1 (stereo unspecified)	49.0	-6.0
COc1ccc(S(=O)(=O)NCCc2ccc(N3CCCC3)cc2)cc1OC	54.4*	-0.2
CC(=O)NC(c1ccccc1Cl)c1ccc2cccnc2c1O (stereo unspecified)	100.0*	-6.5
CN(CC(=O)N1CCOCC1)S(=O)(=O)c1ccc2[nH]c3c(c2c1)CCCC3	12.4	-5.5
COCC(=O)Nc1ccc(Cl)cc1C	-1.0	3.6
C=CCOC(=O)COc1ccc2c(=O)c(Oc3cccc(OC)c3)c(C(F)(F)F)oc2c1	-6.5	7.8
SMILES	mHTT CaM bind	Pf apPOL block
O=C(C1CCC1)N1CCCC(c2ccnc(Nc3ccccc3)n2)C1 (stereo unspecified)	24.2	-2.5
Cn1nc(C(=O)NCc2ccc(Cl)cc2)c2c1CCN(C(=O)C1CCCC1)C2	92.3*	-10.2
O=C1C2C3C=CC(CC3)C2C(=O)N1c1ccccc1Cl (stereo unspecified)	-1.0	-0.2
O=[N+]([O-])c1cc(Br)c2nsnc2c1Br	29.9	-6.4
O=c1c2cn[nH]c2nc(SCc2ccc(C(F)(F)F)cc2)n1-c1ccccc1	63.0*	-16.2
CCOc1ccc(NC(=O)C(C)Sc2nnc(C(c3ccccc3)c3ccccc3)n2C)cc1 (stereo unspecified)	12.2	82.3*
O=C1C(=Cc2cccc(Br)c2)Oc2cc(O)ccc21	3.6	0.1
CCN(CC)S(=O)(=O)c1ccc2[nH]cc(C(=O)NCc3ccc(F)cc3)c(=O)c2c1	4.0	-7.1
CCOc1ccccc1C(=O)N1CCc2cc(OC)c(OC)cc2C1COc1ccccc1OC (stereo unspecified)	55.0*	-4.3
CCCNc1cc(N2CCC(CCC(=O)Nc3ccc4c(c3)OCO4)CC2)ncn1	60.1*	3.4
COc1ccccc1C(=O)N1CCCC1COc1ccc(C(=O)NC(C)C)cc1 (stereo unspecified)	-8.4	-5.0
COC(=O)c1sccc1NC=C(C#N)C(=O)c1cccc(CSc2ccc(Cl)cc2)c1	·	4.4
COc1cccc(C(=O)N2CCC(c3noc(-c4cccc(OC)c4)n3)CC2)c1	6.1	-2.3
CSc1ccccc1C(=O)N1CCN(c2c(C)nn(C3CCS(=O)(=O)C3)c2C)CC1 (stereo unspecified)	-2.3	-0.7
O=C1Nc2ccc(Br)cc2/C1=C/c1ccc(O)cc1	100.0*	-29.1
CC(CCC(=O)N=Nc1c(O)[nH]c2c(Cl)cc(Cl)cc12)C1CCC2C3C(O)CC4CC(O)CCC4(C)C3CCC12C (stereo unspecified)	66.9*	0.1
CC(C)c1nnc2n1CCN(C(=O)c1cc(-c3ccccc3)n[nH]1)C2	-2.7	-5.7
CCOC(=O)Oc1c(Cl)cc2oc(=O)sc2c1Cl	77.0*	2.2
O=c1cc(-c2ccc(O)cc2)oc2cc(O)cc(O)c12	·	6.5
COc1ccccc1N1CCN(CC(O)COc2ccc(Cl)c(C)c2)CC1 (stereo unspecified)	99.2*	1.7
COc1ccc(Br)cc1/C=C1/N=C(c2ccco2)OC1=O	12.0	9.5
O=C(CSc1nnc(-c2ccco2)c(-c2ccco2)n1)c1ccc(Cl)cc1	61.0*	-5.7
O=C1CCN(Cc2ccccc2)CCN1[C@H](COc1ccccc1)Cc1ccccc1	86.5*	-2.3
CC1(C)Cc2c(sc3nc(NN)nc(NN)c23)CO1	100.3*	-1.5
COc1ccc(Cl)cc1NC(=O)c1ccoc1	-5.4	-4.0
SMILES	mHTT CaM bind	Pf apPOL block
Cc1c(F)cccc1NC(=O)NC1CCN(c2ccc(F)cc2)C1=O (stereo unspecified)	-8.7	0.5
O=[N+]([O-])c1ccc2c(c1)Cc1cc([N+](=O)[O-])ccc1-2	6.5	·
N#CSC(C#N)Cc1ccccc1 (stereo unspecified)	42.5	-7.4
COc1ccc(-c2csc(=Nc3ccccc3)n2CCO)cc1F	53.0*	-2.6
COc1cccc(-c2cc3c(N4CCC(C(=O)NCc5ccco5)CC4)nccn3n2)c1	2.5	-7.2
c1nc(NC2CCCC2)c2c3c(sc2n1)CCCC3	-18.3	-2.4
CCOC(=O)C1CCCN(C(=O)C2CC(=O)N(c3cccc(C)c3)C2)C1 (stereo unspecified)	1.8	-2.0
Cc1nc2ccccc2n1CC1CCN(CC(=O)Nc2ccc3c(c2)OCCO3)CC1	-7.6	-9.0
Cc1ccc(OCC(=O)Nc2ccc(C)cc2Br)cc1	-10.6	-4.0
O=S(=O)(c1ccc(I)cc1)N1CCN(c2ccccc2F)CC1	-8.4	-0.3
COc1ccc(C2Oc3c(ccc4cc(OC)c(OC)cc34)-c3cc(OC)c(OC)cc32)cc1 (stereo unspecified)	10.6	·
COc1ccc(C(=O)N2CCC(c3nc(C(=O)N4CCCCC4)c(C)o3)CC2)cc1OC	-8.0	1.8
CCN(CC)CCC(c1ccc(OC)cc1)c1c(O)cc(OC)cc1OC (stereo unspecified)	15.6	-2.4
O=C(NCc1cccc(F)c1)C1CCCN(c2nn3c(=O)c4c(nc3s2)CCCC4)C1 (stereo unspecified)	48.5	-4.9
O=C1CN(C(=O)C2CC2)C(c2ccccc2)c2cc(Br)ccc2N1 (stereo unspecified)	10.0	-3.9
CC1(C)CC(=O)C2=C(C1)NC1=C(C(=O)c3ccccc31)C2c1ccc([N+](=O)[O-])o1 (stereo unspecified)	55.0*	-3.4
O=C(Nc1nnc(C2CC(=O)N(c3ccccc3)C2)o1)c1cc(=O)c2ccccc2o1 (stereo unspecified)	6.8	0.4
CCOc1ccc(C=C2C(=O)c3ccccc3C2=O)cc1OC	11.0	-4.2
COc1ccc(-c2nc3c(c(=O)[nH]2)CCN(C(=O)c2cc4c(s2)CCCC4)C3)cc1	-3.8	1.1
CC(=O)c1ccc(NC(=O)C2CC(=O)N(c3ccc4c(c3)CCN4C(C)=O)C2)cc1 (stereo unspecified)	-8.8	-9.1
O=C(Nc1ccc(Br)cc1F)N1CCc2nc(-c3ccc(F)cc3)ncc2C1	-9.1	-4.2
Cc1cccc(N=Cc2cc(I)cc(I)c2O)c1	11.0	-2.2
O=C(CCS(=O)(=O)Cc1cccc(Cl)c1)NCc1cccs1	-4.0	-4.3
CCOc1cc(-c2ccc(OCc3ccccc3)c(OC)c2)cc(=O)c2c(C)oc(C)c12	70.0*	-2.7
